# Source: the supplement of paper PMC10037445
# In all, about 2,900 compounds were measured (“NF-kB SEAP reporter activity, fold change vs agonist alone”: median about 0.99, highest 2% from about 2.6 on). For the sample, the highest values were picked, then their nearest neighbours and some compounds at random.
# Assays:
# [1] = system: RAW-Dual; experiment: NF-kB SEAP reporter activity, fold change vs agonist alone; cytotoxicity flag (confluency mask): not cytotoxic; higher = enhanced NF-kB activity
# How it was run: (§1)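 After 50 nL of library stock was delivered by pin tool to RAW-Dual macrophages (50,000 cells/well, DMEM, 384-well plates), a PRR agonist was added 1 h later and the plates were kept at 37 °C, 5% CO2. Twenty hours later, IRF was read from supernatant by QuantiLuc luminescence and NF-κB by QuantiBlue absorbance at 620 nm. Reporter activity is stated as fold change over agonist-alone wells. Wells with IncuCyte confluency under 70% of agonist controls in both mask sets were counted as cytotoxic.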
# [2] = system: RAW-Dual; experiment: NF-kB SEAP reporter activity, fold change vs agonist alone; higher = enhanced NF-kB activity
# How it was run: as §1
# [3] = system: RAW-Dual; experiment: NF-kB SEAP reporter activity, fold change vs agonist alone; cytotoxicity flag (confluency mask): cytotoxic (confluency <70% of control); higher = enhanced NF-kB activity
# How it was run: as §1
# [4] = agonist: ODN 1826 (TLR9) 0.5 ug/mL
# [5] = agonist: Pam2CSK4 (TLR2/6) 0.1 ug/mL
# [6] = agonist: Pam3CSK4 (TLR2/1) 0.1 ug/mL
# [7] = library stock concentration (final ~1000-fold dilution): 10 mM, cytotoxicity flag (confluency mask): not cytotoxic, agonist: Imiquimod (TLR7) […]
# [8] = library stock concentration (final ~1000-fold dilution): 10 mM, cytotoxicity flag (confluency mask): not cytotoxic, agonist: MPLA (TLR4) […]
smiles,measurement,setting,value
C[N+]1(C)CCC[C@H]1C(=O)O (library stock concentration (final ~1000-fold dilution): 10 mM),NF-kB SEAP reporter activity,[1]; agonist: LPS (TLR4) 0.1 ug/mL,1.08
same,NF-kB SEAP reporter activity,[1]; [4],1.08
same,NF-kB SEAP reporter activity,[1]; [5],1.16
same,NF-kB SEAP reporter activity,[1]; [6],1.08
C[N+]1(C)CCC[C@H]1C(=O)O,NF-kB SEAP reporter activity,[2]; [7],0.952
same,NF-kB SEAP reporter activity,[2]; [8],0.985
CCCC(NC(=O)/C(C#N)=C/c1cccc(Br)n1)c1ccccc1 (configuration not stated) (library stock concentration (final ~1000-fold dilution): 10 mM),NF-kB SEAP reporter activity,[1]; agonist: LPS (TLR4) 0.1 ug/mL,0.416
same,NF-kB SEAP reporter activity,[1]; [4],0.925
same,NF-kB SEAP reporter activity,[1]; [5],0.387
same,NF-kB SEAP reporter activity,[1]; [6],0.838
CCCC(NC(=O)/C(C#N)=C/c1cccc(Br)n1)c1ccccc1 (configuration not stated),NF-kB SEAP reporter activity,[2]; [7],0.971
same,NF-kB SEAP reporter activity,[2]; [8],0.962
Cc1[nH]c2ccccc2c1CCNC(=O)c1cccs1,NF-kB SEAP reporter activity,[2]; [7],1.06
same,NF-kB SEAP reporter activity,[2]; [8],1.11
Cc1[nH]c2ccccc2c1CCNCc1ccc(/C=C/C(=O)NO)cc1 (library stock concentration (final ~1000-fold dilution): 10 mM),NF-kB SEAP reporter activity,[3]; agonist: LPS (TLR4) 0.1 ug/mL,4.6
same,NF-kB SEAP reporter activity,[3]; [4],0.219
same,NF-kB SEAP reporter activity,[3]; [5],0.886
same,NF-kB SEAP reporter activity,[3]; [6],1.47
Cc1[nH]c2ccccc2c1C1=C(NCCc2ccc(F)cc2)C(=O)N(C)C1=O (library stock concentration (final ~1000-fold dilution): 10 mM),NF-kB SEAP reporter activity,[1]; agonist: LPS (TLR4) 0.1 ug/mL,1.23
same,NF-kB SEAP reporter activity,[1]; [4],0.588
same,NF-kB SEAP reporter activity,[1]; [5],0.531
same,NF-kB SEAP reporter activity,[1]; [6],0.337
Cc1[nH]c2ccccc2c1C1=C(NCCc2ccc(F)cc2)C(=O)N(C)C1=O,NF-kB SEAP reporter activity,[2]; [7],1.01
same,NF-kB SEAP reporter activity,[2]; [8],1.28
Cc1[nH]c2ccccc2c1CCNC(=O)c1cccs1 (library stock concentration (final ~1000-fold dilution): 10 mM),NF-kB SEAP reporter activity,[1]; agonist: LPS (TLR4) 0.1 ug/mL,1
same,NF-kB SEAP reporter activity,[1]; [4],1.06
same,NF-kB SEAP reporter activity,[1]; [5],1.12
same,NF-kB SEAP reporter activity,[1]; [6],0.991
Cc1[nH]c2ccccc2c1CCNCc1ccc(/C=C/C(=O)NO)cc1,NF-kB SEAP reporter activity,"[2]; library stock concentration (final ~1000-fold dilution): 10 mM, cytotoxicity flag (confluency mask): cytotoxic (confluency <70% of control), agonist: Imiquimod (TLR7) […]",2.51
same,NF-kB SEAP reporter activity,"[2]; library stock concentration (final ~1000-fold dilution): 10 mM, cytotoxicity flag (confluency mask): cytotoxic (confluency <70% of control), agonist: MPLA (TLR4) […]",2.63
O=c1oc2cc(O)ccc2c2ccc(O)cc12,NF-kB SEAP reporter activity,[2]; [7],1.26
same,NF-kB SEAP reporter activity,[2]; [8],1.58
O=c1oc2cc(O)ccc2c2ccc(O)cc12 (library stock concentration (final ~1000-fold dilution): 10 mM),NF-kB SEAP reporter activity,[1]; agonist: LPS (TLR4) 0.1 ug/mL,1.08
same,NF-kB SEAP reporter activity,[1]; [4],0.575
same,NF-kB SEAP reporter activity,[1]; [5],0.257
same,NF-kB SEAP reporter activity,[1]; [6],0.455
CNC(=O)c1ccc(-c2cnc3cnc(-c4ccccc4)cn23)cc1,NF-kB SEAP reporter activity,[2]; [7],1.1
same,NF-kB SEAP reporter activity,[2]; [8],1.37
CNC(=O)c1ccc(-c2cnc3cnc(-c4ccccc4)cn23)cc1 (library stock concentration (final ~1000-fold dilution): 10 mM),NF-kB SEAP reporter activity,[1]; agonist: LPS (TLR4) 0.1 ug/mL,1.54
same,NF-kB SEAP reporter activity,[1]; [4],0.763
same,NF-kB SEAP reporter activity,[1]; [5],1.22
same,NF-kB SEAP reporter activity,[1]; [6],2.3
CC12CCC3c4ccc(O)cc4CC(CCCCCCCCCS(=O)CCCC(F)(F)C(F)(F)F)C3C1CCC2O (configuration not stated),NF-kB SEAP reporter activity,[2]; [7],0.89
same,NF-kB SEAP reporter activity,[2]; [8],0.904
CC12CCC3c4ccc(O)cc4CC(CCCCCCCCCS(=O)CCCC(F)(F)C(F)(F)F)C3C1CCC2O (configuration not stated) (library stock concentration (final ~1000-fold dilution): 10 mM),NF-kB SEAP reporter activity,[1]; agonist: LPS (TLR4) 0.1 ug/mL,0.714
same,NF-kB SEAP reporter activity,[1]; [4],0.721
same,NF-kB SEAP reporter activity,[1]; [5],0.634
same,NF-kB SEAP reporter activity,[1]; [6],0.864
CC#CC(=O)N1CCCC1c1nc(-c2ccc(C(=O)Nc3ccccn3)cc2)c2c(N)nccn12 (configuration not stated) (library stock concentration (final ~1000-fold dilution): 10 mM),NF-kB SEAP reporter activity,[1]; agonist: LPS (TLR4) 0.1 ug/mL,1.09
same,NF-kB SEAP reporter activity,[1]; [4],0.844
same,NF-kB SEAP reporter activity,[1]; [5],0.581
same,NF-kB SEAP reporter activity,[1]; [6],0.793
CC#CC(=O)N1CCCC1c1nc(-c2ccc(C(=O)Nc3ccccn3)cc2)c2c(N)nccn12 (configuration not stated),NF-kB SEAP reporter activity,[2]; [7],0.862
same,NF-kB SEAP reporter activity,[2]; [8],0.81
COC1OC(COS(=O)(=O)O)C(OC2OC(C(=O)O)C(OC3OC(COS(=O)(=O)O)C(OC4OC(C(=O)O)C(OC5OC(COS(=O)(=O)O)C(O)C(O)C5NS(=O)(=O)O)C(O)C4O)C(OS(=O)(=O)O)C3NS(=O)(=O)O)C(O)C2OS(=O)(=O)O)C(O)C1NS(=O)(=O)O (configuration not stated),NF-kB SEAP reporter activity,"[2]; library stock concentration (final ~1000-fold dilution): 10 mM water, cytotoxicity flag (confluency mask): not cytotoxic, agonist: Imiquimod (TLR7) […]",1.04
same,NF-kB SEAP reporter activity,"[2]; library stock concentration (final ~1000-fold dilution): 10 mM water, cytotoxicity flag (confluency mask): not cytotoxic, agonist: MPLA (TLR4) […]",1.06
COC1OC(COS(=O)(=O)O)C(OC2OC(C(=O)O)C(OC3OC(COS(=O)(=O)O)C(OC4OC(C(=O)O)C(OC5OC(COS(=O)(=O)O)C(O)C(O)C5NS(=O)(=O)O)C(O)C4O)C(OS(=O)(=O)O)C3NS(=O)(=O)O)C(O)C2OS(=O)(=O)O)C(O)C1NS(=O)(=O)O (configuration not stated) (library stock concentration (final ~1000-fold dilution): 10 mM water),NF-kB SEAP reporter activity,[1]; agonist: LPS (TLR4) 0.1 ug/mL,1.06
same,NF-kB SEAP reporter activity,[1]; [4],1.3
same,NF-kB SEAP reporter activity,[1]; [5],1.25
same,NF-kB SEAP reporter activity,[1]; [6],1.04
CC(C(=O)O)c1cccc(C(=O)c2ccccc2)c1 (configuration not stated),NF-kB SEAP reporter activity,[2]; [7],0.866
same,NF-kB SEAP reporter activity,[2]; [8],1.05
CC(C)C(C(=O)Nc1ccc(C(=O)NO)cc1)c1ccccc1 (configuration not stated),NF-kB SEAP reporter activity,[2]; [7],0.965
same,NF-kB SEAP reporter activity,[2]; [8],0.937
CC(C(=O)O)c1cccc(C(=O)c2ccccc2)c1 (configuration not stated) (library stock concentration (final ~1000-fold dilution): 10 mM),NF-kB SEAP reporter activity,[1]; agonist: LPS (TLR4) 0.1 ug/mL,1.02
same,NF-kB SEAP reporter activity,[1]; [4],1.01
same,NF-kB SEAP reporter activity,[1]; [5],1.11
same,NF-kB SEAP reporter activity,[1]; [6],1.19
CC(C)C(C(=O)Nc1ccc(C(=O)NO)cc1)c1ccccc1 (configuration not stated) (library stock concentration (final ~1000-fold dilution): 10 mM),NF-kB SEAP reporter activity,[1]; agonist: LPS (TLR4) 0.1 ug/mL,4.76
same,NF-kB SEAP reporter activity,[1]; [4],0.93
same,NF-kB SEAP reporter activity,[1]; [5],1.12
same,NF-kB SEAP reporter activity,[1]; [6],1.15
